Among all 360,000 compounds or so, about 25,000 (6.9%) were called active. About 9% were inconclusive and are not listed. Calls follow the shape of the dose curve; as a rule, active = well fitted inhibition curve with a large enough effect; inconclusive = small, poorly fitted or top-dose-only effect; inactive = flat fitted curve, though single readings scatter. The list comes from a sample in which actives are over-represented; it also holds similar structures and randomly drawn compounds. Where a call stands in place of a potency, no number is given.
These compounds were tested against Luciferin 4-monooxygenase (Photinus pyralis) (UniProt P08659) (assay: qHTS profiling assay for firefly luciferase inhibitor/activator using purifed enzyme and Km concentrations of substrates (counterscreen for miR-21 project)). Settings: purified FLuc, luminescence inhibition; series mostly up to 57.5 µM.
Sequence of Luciferin 4-monooxygenase (Photinus pyralis) (P08659 whole entry, looked up): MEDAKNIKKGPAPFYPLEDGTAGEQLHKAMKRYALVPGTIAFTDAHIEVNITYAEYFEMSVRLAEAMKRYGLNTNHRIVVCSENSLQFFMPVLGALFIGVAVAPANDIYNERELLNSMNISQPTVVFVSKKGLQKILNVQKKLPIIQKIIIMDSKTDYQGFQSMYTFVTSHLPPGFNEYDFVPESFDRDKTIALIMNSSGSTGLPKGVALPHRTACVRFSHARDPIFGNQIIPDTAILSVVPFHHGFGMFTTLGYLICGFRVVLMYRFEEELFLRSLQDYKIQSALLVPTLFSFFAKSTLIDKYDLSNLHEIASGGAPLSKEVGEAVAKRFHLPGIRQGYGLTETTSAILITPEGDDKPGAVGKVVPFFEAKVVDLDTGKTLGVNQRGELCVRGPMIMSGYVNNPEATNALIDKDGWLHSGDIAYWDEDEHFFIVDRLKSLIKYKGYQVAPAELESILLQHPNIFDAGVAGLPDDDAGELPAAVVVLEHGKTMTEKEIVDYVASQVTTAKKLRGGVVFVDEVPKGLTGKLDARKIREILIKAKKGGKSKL
Procedure, shortened: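 Purified P. pyralis luciferase (10nM final) with 10uM D-luciferin and 10uM ATP (Km levels) in 50mM Tris acetate pH 7.5, 10mM Mg acetate, 0.01% Tween-20, 0.05% BSA; qHTS 6-point titration, ~60 µM downward; luminescence read.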
For `COC(=O)c1c(NC(C)=O)sc(C(=O)Nc2ccccc2OC)c1C`, the Potency was “inactive”.
For `CCN(CC)C(=O)c1sc2nc(-c3ccccc3)ccc2c1N`, the Potency was 5.36 µM (active).
`CCOC(=O)CCc1c(C)c(C#N)c2[nH]c3ccccc3n2c1=O` was tested, and the Potency was “inactive”.
`CCOC(=O)c1ccc(NC(=O)Cn2c(=O)n(-c3ccc(C)cc3)c(=O)c3c2cnn3C)cc1` was tested, and the Potency was “inactive”.
In the case of `Fc1ccccc1/C=C1\CCCC2=C1Nc1ncnn1C2c1ccccc1F` (stereo unspecified), the Potency is reported as “inactive”.
With `Cc1cc(C)c(NC(=O)c2oc3ccccc3c2COc2ccccc2)c(C)c1` the Potency was “inactive”.
For `Cc1ccc(NC(=O)CSCC(=O)NC2CCCCC2)cc1`, the Potency was “inactive”.
In the case of `O=C(Cn1cnc2c(cnn2-c2ccc(F)cc2)c1=O)NCCc1ccccc1`, the Potency is reported as “inactive”.
With `COc1cccc(-c2nc(S(=O)(=O)c3ccc(C)cc3)c(NCc3ccccc3)o2)c1` the Potency was “inactive”.
`Cn1c(=O)[nH]c(=O)c2c1[nH]c(=S)n2Cc1ccccc1` was tested, and the Potency was “inactive”.
`Nc1nnnn1CC(=O)N/N=C/c1ccc(-c2cccc(Cl)c2)o1` was tested, and the Potency was “inactive”.
For `COc1ccc(N(CC(=O)NCCc2ccc(Cl)cc2)S(=O)(=O)c2c(C)nn(C)c2C)cc1`, the Potency was “inactive”.
For `O=C(NCCCN1CCOCC1)c1cc(-c2cccc(O)c2)on1`, the Potency was “inactive”.
`COc1cccc(CSc2nc3nc(C)cc(C)n3n2)c1` was tested, and the Potency was “inactive”.
With `CC(=O)c1sc(N/N=C\c2ccc(C)cc2)nc1C` the Potency was 2.39 µM (active).
With `CCOC(=O)C1(Cc2ccccc2C)CCCN(C(=O)CCc2c(C)noc2C)C1` (stereo unspecified) the Potency was “inactive”.
For `CC1CCCC(NC(=O)c2cc(-c3ccncc3)nc3ccccc23)C1C` (stereo unspecified), the Potency was “inactive”.
With `COc1ccc(C(=O)CSc2c(C(C)C)cnc3c2c(=O)n(C)c(=O)n3C)cc1` the Potency was “inactive”.
With `COC(=O)CNS(=O)(=O)c1ccc(OC)cc1` the Potency was “inactive”.
With `Cc1ccc(NC(=O)Cn2cnc3nc4c(cc3c2=O)CCCC4)cc1Cl` the Potency was “inactive”.
With `O=C(NCc1ccccc1Cl)C1=Cc2cc(Br)ccc2OC1` the Potency was “inactive”.
With `CS(=O)(=O)N1CCN(c2cccc(Cl)n2)CC1` the Potency was “inactive”.
For `C=CC[n+]1c(-c2ccc(C)cc2)csc1NNC(=O)Nc1ccccc1`, the Potency was 19 µM (active).
With `O=C(N/N=C/c1ccc([N+](=O)[O-])cc1)c1c[nH]c2ccccc12` the Potency was “inactive”.
For `CCOC(=O)c1ccc(NC(=O)C2CC(=O)N(c3ccc(C(C)C)cc3)C2)cc1` (stereo unspecified), the Potency was “inactive”.
For `COCCn1c(C)cc(C(=O)CSc2nc3ccccc3c(=O)n2C(C)COC)c1C` (stereo unspecified), the Potency was “inactive”.
With `Cn1c(S(=O)(=O)O)nc2ccccc21` the Potency was “inactive”.
With `COc1ccc(Nc2ncnc3ccc(Br)cc23)c(OC)c1` the Potency was 26.9 µM (active).
`O=C(CCc1ccccc1F)N1CCN(c2ccccc2)CC1` was tested, and the Potency was “inactive”.
For `CC(=O)Nc1ccc(S(=O)(=O)Nc2cccc(NC(=O)C(C)(C)C)c2)cc1`, the Potency was “inactive”.
For `Cc1cc(/C=C2/NC(=O)NC2=O)c(C)n1-c1cccnc1`, the Potency was 15.1 µM (active).
With `C/C(=N\NC(=O)c1cccnc1)c1ccc(-n2ccnc2)cc1` the Potency was “inactive”.
`COc1ccc(Cl)cc1NC(=O)C(C)Sc1nc2c(c(=O)[nH]1)CCCC2` (stereo unspecified) was tested, and the Potency was “inactive”.
`COc1cc(OC)c(NC(=O)c2c3c(nn2C)-c2ccccc2SC3)cc1Cl` was tested, and the Potency was “inactive”.
With `CN1C(=O)/C(=C\c2cc(Br)cs2)c2ccccc21` the Potency was 4.26 µM (active).
With `O=C(Nc1ccccc1)c1ccccc1NC(=O)C(F)(F)F` the Potency was “inactive”.
With `CC(C)(C)OC(=O)NCCCCCNC(=O)c1nc[nH]c1C(=O)NCc1ccccc1` the Potency was “inactive”.
With `COc1ccc(C(=O)N2CCCN(C)CC2)c(OC)c1` the Potency was “inactive”.
`CCOc1ccc(C(=O)c2cn(Cc3ccc(F)cc3)c3ccc(F)cc3c2=O)cc1` was tested, and the Potency was “inactive”.
With `O=C(/C=C/Nc1ccccc1)c1cnc(-c2ccccc2)s1` the Potency was “inactive”.
For `COc1ccc(-c2nc3ccc(C(=O)NCc4ccc(C)cc4)cc3nc2-c2ccc(OC)cc2)cc1`, the Potency was “inactive”.
In the case of `CN1CCN(c2ccc(NC(=O)c3cc(Cl)c4c(c3)OCCO4)cc2)CC1`, the Potency is reported as 10.7 µM (active).
`O=C(N/N=C/c1c(Cl)[nH]c2ccccc12)c1sc2ccccc2c1Cl` was tested, and the Potency was 19 µM (active).
For `COc1ccccc1N1CCN(c2ccc(=O)n(CC(=O)NCc3ccc(OC(C)C)cc3)n2)CC1`, the Potency was “inactive”.
In the case of `COc1ccc(NC(=O)CSC2=Nc3ccccc3C3=NC(CC(=O)NCc4ccccc4OC)C(=O)N23)cc1Cl` (stereo unspecified), the Potency is reported as “inactive”.
`Cc1ccc(C2Nc3cccc4cccc(c34)N2)cc1` was tested, and the Potency was 10.7 µM (active).
`COc1ccc(NC(=O)CN(C)C(=O)CNC(=O)C2CCCCC2)cc1` was tested, and the Potency was “inactive”.
With `COc1ccc(C(=O)NC(C)CCc2ccccc2)c(OC)c1` (stereo unspecified) the Potency was “inactive”.
With `S=C(c1ccccc1)N1CCCC1` the Potency was “inactive”.
With `O=C(NCc1cccc(Cl)c1)C1=CC=CN2CCS(=O)(=O)N=C12` the Potency was “inactive”.
For `CCc1cccc(CC)c1NC(=O)COc1ccccc1C(=O)c1cc(C#N)c(=O)n(C2CCCCC2)c1`, the Potency was “inactive”.
For `S=c1[nH]nc(-c2cc(-c3ccccc3)n[nH]2)n1/N=C/c1c2ccccc2cc2ccccc12`, the Potency was “inactive”.
For `CSc1ccccc1C(=O)OCC(=O)N1CCN(C(C)=O)CC1`, the Potency was “inactive”.
For `CC(C)c1ccc(NC(=O)c2ccc3c(O)c(S(=O)(=O)c4ccccc4)c(=O)[nH]c3c2)cc1`, the Potency was 1.51 µM (active).
With `COc1ccc(CCC(=O)NCc2ccc3c(c2)CCN3C(=O)c2ccc(F)cc2)cc1` the Potency was “inactive”.
For `CC(OC(=O)c1ccccc1NCCO)C(=O)Nc1ccnn1C(C)C` (stereo unspecified), the Potency was “inactive”.
In the case of `COc1ccc2nc(Nc3nc4cc5c(cc4s3)OCCO5)sc2c1`, the Potency is reported as 9.53 µM (active).
In the case of `COc1ccc(CN(C)Cc2nc3cc(OC)c(OC)cc3c(=O)[nH]2)c(OC)c1`, the Potency is reported as “inactive”.
For `COc1cccc(-c2n[nH]c3c2C(c2cccc(O)c2)N(C)C3=O)c1` (stereo unspecified), the Potency was “inactive”.
With `CCOC(=O)C(=O)Nc1nc(-c2ccccc2)c(CC)s1` the Potency was “inactive”.
`CCOC(=O)c1ccc(NC(=O)Cc2cccs2)cc1` was tested, and the Potency was 15.1 µM (active).
In the case of `O=C(Nc1ccc(-c2nc3cc(NC(=O)c4ccccc4Cl)ccc3o2)cc1)c1ccccc1Cl`, the Potency is reported as “inactive”.
In the case of `Nc1nc(SCC(=O)NCCN2CCOCC2)nc2sc3c(c12)CCC3`, the Potency is reported as “inactive”.
In the case of `CC(C)C(=O)Nc1c(O)c2ccccc2[nH]c1=O`, the Potency is reported as “inactive”.
`Cc1ccccc1CN(c1ccc(C(=O)NCC2CCCO2)cc1)S(C)(=O)=O` (stereo unspecified) was tested, and the Potency was “inactive”.
In the case of `CCOc1ccc(-c2nonc2NC(=O)c2oc3ccc(CC)cc3c2C)cc1`, the Potency is reported as “inactive”.
Also: nearly all actives have a fitted effect of over 55% in size.
Potency is read from the fitted curve at half-maximal effect.
